Compounds without any hit were thinned out: in the full panel of roughly 83,000, 20% have a hit.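 Cell lines were cultured in 96-well plates, exposed to a single compound concentration, and assessed for percent growth 48 hours later.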 A number with no mark means an inactive call. Active and inactive are the calls of the source. Rule for the calls: active = growth percent below 10; inactive = the rest.
Legend:
Assay in all cases: NCI-60 one-dose screen, 48 h (100 = growth as untreated, 0 = no growth, -100 = all killed)
Settings in all cases: 10 µM unless noted
[1] = tested on: SR leukemia
[2] = tested on: RPMI-8226 leukemia
[3] = tested on: OVCAR-8 ovarian
[4] = tested on: OVCAR-5 ovarian
[5] = tested on: OVCAR-4 ovarian
[6] = tested on: SK-OV-3 ovarian
[7] = tested on: IGROV1 ovarian
[8] = tested on: OVCAR-3 ovarian
[9] = tested on: HS 578T breast
[10] = tested on: NCI/ADR-RES ovarian
[11] = tested on: T-47D breast
[12] = tested on: BT-549 breast
[13] = tested on: MDA-MB-435 melanoma
[14] = tested on: SW-620 colon
[15] = tested on: MCF7 breast
[16] = tested on: HCT-116 colon
[17] = tested on: HCC-2998 colon
[18] = tested on: KM12 colon

Row | SMILES | growth [1] | growth [2] | growth [3] | growth [4] [%] | growth [5] | growth [6] | growth [7] | growth [8] | growth [9] | growth [10] | growth [11] | growth [12] | growth [13] | growth [14] | growth [15] | growth [16] | growth [17] | growth [18]
1 | C=C(C)[C@@H]1CCC[C@]2(C(=O)O)CC[C@]3(C)[C@@H](CC[C@@H]4[C@@]5(C)C/C(=C/c6ccncc6)C(=O)C(C)(C)[C@@H]5CC[C@]43C)[C@@H]12 | 3.51% (active) | -9.5% (active) | 24.9% | 47.9 | 28.4% | 78% | 22.6% | 11.5% | 53% | 37.5% | 47.5% | 46.5% | 19.8% | 17.5% | 19.1% | 4.88% (active) | 23.8% | 19.7%
2 | COc1ccc(C(=O)/C=C/c2ccc(Cl)cc2)cc1S(=O)(=O)Nc1c(N)nc(SC)[nH]c1=O | 9.2% (active) | 10% | 10.8% | 86.3 | 66.7% | 97.4% | 40.1% | 10.1% | 81.4% | 97.5% | 62.5% | 60.5% | 80% | 7.52% (active) | 18.8% | 11.4% | 90.8% | 12.8%
3 | CC(C)(C)n1cc(-c2ccnc(NCCNS(=O)(=O)c3ccc(O)cc3)c2)c(-c2cccc(O)c2)n1 | 88% | 80% | 96% | 97.1 | 94.1% | 116% | 112% | 114% | 97.6% | 107% | 88.4% | 93.6% | 101% | 103% | 81.5% | 82.4% | 122% | 94.7%
4 | CC1=CCC(OC(=O)C(C)(C)CC(O)(C(C)O)C(O)C2(C)C=CC(Cc3ccc(C(C)C)cc3)(C(C)C)CC2)(C(C)C)CC1 (stereo unspecified) | 99% | 108% | 104% | 94.9 | 102% | 107% | 95.5% | 102% | 101% | 98.2% | 98.9% | 109% | 94.1% | 92.6% | 102% | 93.7% | 103% | 105%
5 | Cc1ccc(S(=O)(=O)N2CCC(=O)c3ccccc32)cc1 | 39.1% | 106% | 103% | 91 | 99.3% | 62.2% | 85.2% | 63.4% | 71.7% | 72.6% | 78.7% | 65.6% | 6.12% (active) | 44.7% | 40.5% | 59.4% | 83.8% | 33.5%
6 | O=C(Nc1cc(Cl)ccc1O)c1cccc(Nc2ccnc(C(F)(F)F)c2)c1 | 25% | 3.8% (active) | 39.4% | 77.8 | 33.8% | 56.4% | 75.7% | 53.4% | 60.4% | 15.2% | 10.8% | 34.9% | 31.2% | 62.9% | 26% | 26.1% | 25.5% | 36.5%
7 | NC(=O)c1c(NC(=O)c2cccc(C(F)(F)F)c2)sc2c1CCC(=O)C2 | -13.2% (active) | -22.5% (active) | 13.6% | 12.8 | -92.2% (active) | 1.42% (active) | -6.14% (active) | -37.6% (active) | 9.53% (active) | -2.23% (active) | -3.77% (active) | -28.2% (active) | -12.2% (active) | -12.4% (active) | 5.02% (active) | -28.2% (active) | 16.1% | 0.496% (active)
8 | O=C(/C=C/c1cccc(Cl)c1Cl)Nc1ncc(Cc2ccccc2Cl)s1 | 19.1% | 35.4% | 73.6% | 80.1 | 70.2% | 70.4% | 39.3% | 11.3% | 38% | 31% | 43.8% | 76.7% | -46.5% (active) | 27% | 12.7% | 24.2% | 76.3% | 28.8%
9 | CN(C)CCCC1(c2ccc(F)cc2)OCc2cc(-c3cc4ccccc4s3)ccc21 (stereo unspecified) | -15% (active) | -3.17% (active) | 7.22% (active) | 55.8 | 16.8% | 68% | -28% (active) | -29.1% (active) | 27.2% | 23.7% | -2.98% (active) | 80.1% | -84.4% (active) | -70% (active) | -53.5% (active) | -80.6% (active) | -78.4% (active) | -72.1% (active)
10 | Nc1nc(N)c2c(n1)NC(c1cccc(Nc3ccnc4cc(C(F)(F)F)ccc34)c1)CC(c1ccccc1)=N2 (stereo unspecified) | 4.11% (active) | 9.67% (active) | 63% | 113 | 57.8% | 65.3% | 59.4% | 45.3% | 53.7% | 70.2% | 83.4% | 114% | -30.4% (active) | 32.4% | 16.9% | 21% | 54.2% | 33.5%
11 | COc1cc(/C=C/C(=O)/C=C(O)/C=C/c2ccc(OC(=O)C34CC5CC(CC(C5)C3)C4)c(OC)c2)ccc1OC(=O)C12CC3CC(CC(C3)C1)C2 | 120% | 105% | 104% | 97.1 | 104% | 114% | 92.5% | 109% | 94.2% | 104% | 97.9% | 104% | 106% | 98.4% | 98.5% | 89.9% | 106% | 113%
12 | Fc1cccc(-c2ccc3c(c2)C2(CCNCC2)CN3)c1 | 110% | 95.7% | 108% | 103 | 92% | 112% | 97.4% | 102% | 105% | 95.5% | 78.9% | 93.1% | 108% | 106% | 92.5% | 94.3% | 99.4% | 102%
13 | O=C1/C=C/[C@@H](O)[C@@H]2C[C@@H](O)C[C@H]2/C=C/CCC[C@H](CCO)O1 | 9.21% (active) | 14.7% | 11% | 16.1 | 27.8% | 30.8% | 17.9% | -46.9% (active) | 29.4% | 5.98% (active) | -17.8% (active) | 8.06% (active) | 9.98% (active) | -46% (active) | -17.1% (active) | -62.5% (active) | 1.71% (active) | -54.3% (active)
14 | CNC1=CC(=O)c2c(C(=O)OC)c(C)[n+]([O-])c(C)c2C1=O | 95.5% | 76.1% | 35% | 96.1 | 26% | 120% | 70.2% | 7.04% (active) | 94.1% | 70.6% | 52.4% | 88.3% | -17.3% (active) | 42.5% | 57% | 16% | 50.1% | 61.3%
15 | N#CC1=C(N)Oc2ccc3ccccc3c2C1c1ccc([N+](=O)[O-])cc1 (stereo unspecified) | 77.3% | 83% | 85.7% | 108 | 69.3% | 83.4% | 50.6% | 79.4% | 90.2% | 94.6% | 82.5% | 91.7% | -51.3% (active) | 100% | 66% | 85.5% | 107% | 95.5%
16 | CC1=C2[C@@H](CC1)[C@]1(C)O[C@@](c3ccccc3)(C[C@H]1OC(=O)CO)[C@H]2OC(=O)/C=C/c1ccccc1 | 68.8% | 77.7% | 10.3% | 108 | 5.56% (active) | 119% | 108% | 97.6% | -10.2% (active) | 2.86% (active) | 65.2% | 0.952% (active) | -80.7% (active) | 104% | 78.6% | 86.2% | 93.2% | 88.4%
17 | Nc1c(C(=O)Nc2cccc(Cl)c2)sc2nc3c(cc12)CCCC3 | 53.9% | 93.6% | 93% | 93.4 | 90.9% | 96.2% | 106% | 103% | 97.7% | 101% | 80.8% | 93.1% | 34.4% | 92.3% | 71.6% | 91.6% | 91.4% | 77.6%

— PubChem BioAssay (NCI)
